# Results published in PubChem BioAssay (Tox21).
# “And” between values parts separate entries of the source, which are not always exact repeats. Equal entries are not always repeated. Records with an inconclusive call do not appear. Where a call stands in place of a potency, no number is given. The source holds several records for some structures; these can differ, active in one and inactive in another. The source made the active and inactive calls. Unless noted, calls come from the whole dose curve; as a rule, active = well fitted curve in the direction sought with a large enough effect in the repeat runs; inconclusive = weak or mixed curves; inactive = flat fitted curve, though single readings scatter.
# How the values were obtained:
# [1] = qHTS assay to test for compound auto fluorescence at 535 nm (green) in HEK293 cells (AID 720680); conditions: green autofluorescence 485/535 nm; series mostly up to 91.3 µM
# [2] = qHTS assay to test for compound auto fluorescence at 460 nm (blue) in HEK293 cell free culture (AID 720681); conditions: cell-free medium, autofluorescence 405/460 nm (blue); series mostly up to 91.3 µM
# In short: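 Compounds were added to cell-free DMEM with 10% FBS and fluorescence read directly. The blue channel used 405 nm excitation and 460 nm emission, with triamterene as the reference fluorophore.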
# [3] = qHTS assay to test for compound auto fluorescence at 535 nm (green) in HEK293 cell free culture (AID 720682); conditions: cell-free medium, green autofluorescence 485/535 nm, stronger effect = higher value; series mostly up to 91.3 µM
# In short: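 Green-label autofluorescence (485 nm excitation, 535 nm emission) measured on compound added to cell-free culture medium (DMEM, 10% FBS). Output is expressed relative to fluorescein.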
# [4] = qHTS assay to test for compound auto fluorescence at 590 nm (red) in HEK293 cell free culture (AID 720683); conditions: cell-free medium autofluorescence, Ex540/Em590 red; series mostly up to 91.3 µM
# In short: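 Cell-free wells of DMEM with 10% FBS received compound, and intrinsic fluorescence was read at excitation/emission 540/590 nm. Values expressed as equivalence to Rose Bengal sodium.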
# [5] = qHTS assay to test for compound auto fluorescence at 590 nm (red) in HepG2 cell free culture (AID 720684); conditions: cell-free medium autofluorescence, red 540/590 nm; series mostly up to 91.3 µM
# In short: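 Compound was pinned into wells holding MEM with 10% FBS and no cells, and red fluorescence was read at Ex/Em 540/590 nm. Signal is expressed as auto fluorescence equivalency relative to Rose Bengal sodium.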
# [6] = qHTS assay to test for compound auto fluorescence at 460 nm (blue) in HepG2 cell free culture (AID 720685); conditions: Cell-free culture medium, blue autofluorescence 405/460 nm; series mostly up to 91.3 µM
# In short: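 Compound (23 nL) or DMSO pinned into cell-free MEM with 10% FBS; blue fluorescence read at 405/460 nm excitation/emission, expressed as auto-fluorescence equivalency to triamterene.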
# [7] = qHTS assay to test for compound auto fluorescence at 535 nm (green) in HepG2 cell free culture (AID 720686); conditions: Cell-free medium, green autofluorescence 485/535 nm; series mostly up to 91.3 µM
# [8] = qHTS assay to test for compound auto fluorescence at 460 nm (blue) in HepG2 cells (AID 720687); conditions: autofluorescence 405/460 nm, 1 h; series mostly up to 91.3 µM
# In short: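 HepG2 cells in MEM with 10% FBS, attached overnight at 37 C, were exposed to compound or DMSO for 1 hr at 37 C, 5% CO2. Blue fluorescence was read at 405/460 nm, with triamterene as reference fluorophore.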
# [9] = biological target: Glucocorticoid receptor (Homo sapiens) (UniProt P04150); test: qHTS assay to identify small molecule agonists of the glucocorticoid receptor (GR) signaling pathway (AID 720691; active = well fitted activation curve with a large enough effect in the signal ratio in the repeat runs, not every such curve was filed as active; the % refers to the signal ratio); conditions: GR-bla HeLa, beta-lactamase reporter ratio, 18 h; series mostly up to 62.4 µM
# In short: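 qHTS in GR-bla HeLa cells: 4 h settling at 37 C/5% CO2, 18 h compound incubation at 37 C, 2 h LiveBLAzer B/G FRET substrate at room temperature, fluorescence intensity measured.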
# [10] = biological target: Glucocorticoid receptor (Homo sapiens) (UniProt P04150); test: qHTS assay to identify small molecule antagonists of the glucocorticoid receptor (GR) signaling pathway (AID 720692; active = well fitted inhibition curve with a large enough effect in the signal ratio in the repeat runs, not every such curve was filed as active; the % refers to the signal ratio; note: potency is the fitted concentration of half-maximal effect); conditions: GR-bla HeLa, beta-lactamase FRET ratio, dexamethasone-stimulated, 18 h; series mostly up to 58.5 µM
# In short: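 Inhibition of glucocorticoid signalling is measured in HeLa cells with a GRE-controlled beta-lactamase reporter; cells are co-treated with compound and 5 nM dexamethasone (final) for 18 h before FRET substrate readout.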
# Chain of Glucocorticoid receptor (Homo sapiens) (P04150 whole entry, looked up): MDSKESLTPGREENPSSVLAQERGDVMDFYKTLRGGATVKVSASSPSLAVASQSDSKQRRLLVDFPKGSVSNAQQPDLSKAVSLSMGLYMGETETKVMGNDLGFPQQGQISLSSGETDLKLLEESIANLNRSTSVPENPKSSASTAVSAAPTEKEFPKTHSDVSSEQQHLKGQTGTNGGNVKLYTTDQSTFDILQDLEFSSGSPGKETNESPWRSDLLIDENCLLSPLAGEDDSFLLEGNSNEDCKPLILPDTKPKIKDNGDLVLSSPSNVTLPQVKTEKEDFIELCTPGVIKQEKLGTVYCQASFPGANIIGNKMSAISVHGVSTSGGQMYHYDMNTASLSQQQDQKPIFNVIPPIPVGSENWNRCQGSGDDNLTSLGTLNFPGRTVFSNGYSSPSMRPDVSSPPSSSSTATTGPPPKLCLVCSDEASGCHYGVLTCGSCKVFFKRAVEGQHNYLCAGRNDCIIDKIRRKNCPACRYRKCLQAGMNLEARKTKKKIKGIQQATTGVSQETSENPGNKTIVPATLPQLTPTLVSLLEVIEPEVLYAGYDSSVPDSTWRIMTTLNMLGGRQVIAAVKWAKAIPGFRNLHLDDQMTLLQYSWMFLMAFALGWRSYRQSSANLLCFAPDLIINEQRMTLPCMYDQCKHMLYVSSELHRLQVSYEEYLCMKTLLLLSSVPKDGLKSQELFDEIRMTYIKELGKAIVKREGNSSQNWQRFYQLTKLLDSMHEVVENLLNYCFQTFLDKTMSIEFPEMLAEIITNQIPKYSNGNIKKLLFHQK
Structure (SMILES),outcome [1],outcome [2],outcome [3],outcome [4],outcome [5],outcome [6],outcome [7],outcome [8],Potency [9],Potency [10],"fluorescence, % of fluorescein [1]","fluorescence, % of fluorescent control [2]",activity change [3],"fluorescence, % of fluorescent control [4]","fluorescence, % of Rose Bengal [5]","fluorescence, % of fluorescent control [6]","fluorescence, % of fluorescein control [7]","fluorescence, % of fluorescent control [8]",activation [9]
CN1CCN(c2c(F)cc3c(=O)c(C(=O)O)cn(CCF)c3c2F)CC1,inactive,inactive,inactive,inactive,inactive,inactive,inactive,inactive,inactive,inactive,–,–,–,–,–,–,–,–,–
CC(C)NCC(O)COc1ccc(CCOCC2CC2)cc1 (stereo not given),inactive,inactive,inactive,inactive,inactive,inactive,inactive,inactive,inactive,inactive,–,–,–,–,–,–,–,–,–
NS(=O)(=O)c1cc(-c2nn[nH]n2)c(NCc2cccs2)cc1Cl,inactive,inactive,inactive,inactive,inactive,inactive,inactive,inactive,inactive,inactive,–,–,–,–,–,–,–,–,–
CCCCCCCCc1ccc(S(=O)(=O)O)cc1,inactive,inactive,inactive,inactive,inactive,inactive,inactive,inactive,inactive,inactive,–,–,–,–,–,–,–,–,–
CCN1CC(CCN2CCOCC2)C(c2ccccc2)(c2ccccc2)C1=O (stereo not given),inactive,inactive,inactive,inactive,inactive,inactive,inactive,inactive,inactive,inactive,–,–,–,–,–,–,–,–,–
Cc1c(N)cccc1N,inactive,inactive,inactive,inactive,inactive,inactive,inactive,inactive,inactive,inactive,–,–,–,–,–,–,–,–,–
Nc1ccc(Oc2ccc(N)c(N)c2)cc1,inactive,inactive,inactive,inactive,inactive,inactive,inactive,inactive,inactive,–,–,–,–,–,–,–,–,–,–
CCCCN1C[C@H](O)[C@@H](O)[C@H](O)[C@H]1CO,inactive,inactive,inactive,inactive,inactive,inactive,inactive,inactive,inactive,inactive,–,–,–,–,–,–,–,–,–
CC1(C)S[C@@H]2[C@H](NC(=O)C(C(=O)O)c3ccccc3)C(=O)N2[C@H]1C(=O)O (stereo not given in full),inactive,inactive,inactive,inactive,inactive,inactive,inactive,inactive,inactive,inactive,–,–,–,–,–,–,–,–,–
CC(C)S,inactive,inactive,inactive,inactive,inactive,inactive,inactive,inactive,inactive,inactive,–,–,–,–,–,–,–,–,–
C=CC1CO1 (stereo not given),inactive,inactive,inactive,inactive,inactive,inactive,inactive,inactive,inactive,–,–,–,–,–,–,–,–,–,–
CCOc1ccc(NC(N)=O)cc1,inactive,inactive,inactive,inactive,inactive,inactive,inactive,inactive,inactive,inactive,–,–,–,–,–,–,–,–,–
CCCc1c2oc(C(=O)O)cc(=O)c2cc2c(=O)cc(C(=O)O)n(CC)c12,inactive,inactive,inactive,inactive,inactive,inactive,inactive,inactive,inactive,inactive,–,–,–,–,–,–,–,–,–
C1CCOC1,inactive,inactive,inactive,inactive,inactive,inactive,inactive,inactive,inactive,inactive,–,–,–,–,–,–,–,–,–
CN(C)CC[C@@H](c1ccc(Cl)cc1)c1ccccn1,inactive,inactive,inactive,inactive,inactive,inactive,inactive,inactive,inactive,inactive,–,–,–,–,–,–,–,–,–
CC(C)C1=CC2=CC[C@@H]3[C@](C)(CCC[C@@]3(C)C(=O)O)[C@H]2CC1,inactive,inactive,inactive,inactive,inactive,inactive,inactive,inactive,inactive,inactive and 54.9 µM (active),–,–,–,–,–,–,–,–,–
OCc1ccccc1O,inactive,inactive,inactive,inactive,inactive,inactive,inactive,inactive,inactive,inactive,–,–,–,–,–,–,–,–,–
OCCN(CCO)c1ccccc1,inactive,inactive,inactive,inactive,inactive,inactive,inactive,inactive,inactive,inactive,–,–,–,–,–,–,–,–,–
CC(C)c1ccccc1,inactive,inactive,inactive,inactive,inactive,inactive,inactive,inactive,inactive,inactive,–,–,–,–,–,–,–,–,–
OCC(CBr)(CBr)CBr,inactive,inactive,inactive,inactive,inactive,inactive,inactive,inactive,inactive,inactive,–,–,–,–,–,–,–,–,–
CC(CNC1CCCCC1)OC(=O)c1ccccc1 (stereo not given),–,–,–,–,–,–,–,–,inactive,inactive,0.0598% [at 18.6 µM] (inactive),0.0629% [at 18.6 µM] (inactive),0.0004% [at 18.6 µM] (inactive),-0.008% [at 18.6 µM] (inactive),0.136% [at 18.6 µM] (inactive),-0.0346% [at 18.6 µM] (inactive),-0.0274% [at 18.6 µM] (inactive),-0.124% [at 18.6 µM] (inactive),–

Structure (SMILES),outcome [1],outcome [2],outcome [3],outcome [4],outcome [5],outcome [6],outcome [7],outcome [8],Potency [9],Potency [10],"fluorescence, % of fluorescein [1]","fluorescence, % of fluorescent control [2]",activity change [3],"fluorescence, % of fluorescent control [4]","fluorescence, % of Rose Bengal [5]","fluorescence, % of fluorescent control [6]","fluorescence, % of fluorescein control [7]","fluorescence, % of fluorescent control [8]",activation [9]
CC(=O)N(CC(O)CN(C(C)=O)c1c(I)c(C(=O)NCC(O)CO)c(I)c(C(=O)NCC(O)CO)c1I)c1c(I)c(C(=O)NCC(O)CO)c(I)c(C(=O)NCC(O)CO)c1I (stereo not given),–,–,–,–,–,–,–,–,inactive,inactive,-0.0222% [at 18.6 µM] (inactive),0.0333% [at 18.6 µM] (inactive),-0.0739% [at 18.6 µM] (inactive),-0.132% [at 18.6 µM] (inactive),0.365% [at 18.6 µM] (inactive),-0.0088% [at 18.6 µM] (inactive),0.0651% [at 18.6 µM] (inactive),-0.0121% [at 18.6 µM] (inactive),–
CCOc1ccc2nc(N)sc2c1,inactive,inactive,inactive,inactive,inactive,inactive,inactive,inactive,inactive,inactive,–,–,–,–,–,–,–,–,–
C[C@@H](N)C(=O)O,inactive,inactive,inactive,inactive,inactive,inactive,inactive,inactive,inactive,inactive,–,–,–,–,–,–,–,–,–
CC1(O)CSC(C)(O)CS1 (stereo not given),inactive,inactive,inactive,inactive,inactive,inactive,inactive,inactive,inactive,inactive,–,–,–,–,–,–,–,–,–
C=CC(C)(O)CC/C=C(\C)CCC=C(C)C (stereo not given),inactive,inactive,inactive,inactive,inactive,inactive,inactive,inactive,inactive,inactive,–,–,–,–,–,–,–,–,–
CC(=O)OC(C)OC(C)=O,inactive,inactive,inactive,inactive,inactive,inactive,inactive,inactive,inactive,inactive,–,–,–,–,–,–,–,–,–
COC(=O)N[C@H](C(=O)N[C@@H](Cc1ccccc1)[C@@H](O)CN(Cc1ccc(-c2ccccn2)cc1)NC(=O)[C@@H](NC(=O)OC)C(C)(C)C)C(C)(C)C,inactive,inactive,inactive,inactive,inactive,inactive,inactive,inactive,inactive,inactive,–,–,–,–,–,–,–,–,–
COc1nc(C)nc(NC(=O)NS(=O)(=O)c2ccccc2OCCCl)n1,inactive,inactive,inactive,inactive,inactive,inactive,inactive,inactive,inactive,inactive,–,–,–,–,–,–,–,–,–
Oc1ccccc1F,inactive,inactive,inactive,inactive,inactive,inactive,inactive,inactive,–,inactive,–,–,–,–,–,–,–,–,–
CC(C)=CCCC(C)CCOC=O (stereo not given),inactive,inactive,inactive,inactive,inactive,inactive,–,inactive,inactive,inactive,–,–,–,–,–,–,–,–,–
ClC(Cl)Cl,inactive,inactive,inactive,inactive,inactive,inactive,inactive,inactive,–,inactive,–,–,–,–,–,–,–,–,–
NC(Cc1ccc(F)cc1)C(=O)O (stereo not given),–,–,–,–,–,–,–,–,–,–,0.0426% [at 3.72 µM] (inactive),-0.189% [at 3.72 µM] (inactive),0.0132% [at 3.72 µM] (inactive),0.0018% [at 3.72 µM] (inactive),-0.117% [at 3.72 µM] (inactive),-0.0373% [at 3.72 µM] (inactive),–,-0.0921% [at 3.72 µM] (inactive),-7.29% [at 6.9 µM] (inactive)
C=O,inactive,inactive,inactive,inactive,inactive,inactive,–,inactive,–,–,–,–,–,–,–,–,–,–,–
O=c1[nH]cnc2c1ncn2[C@@H]1O[C@H](CO)[C@@H](O)[C@H]1O,inactive,inactive,inactive,inactive,inactive,inactive,–,inactive,inactive,inactive,–,–,–,–,–,–,–,–,–
CCCNC(C)(C)COC(=O)c1ccccc1,inactive,inactive,inactive,inactive,inactive,inactive,inactive,inactive,–,inactive,–,–,–,–,–,–,–,–,–
CCOC(=O)C1CC(=O)C(=C(O)C2CC2)C(=O)C1 (stereo not given),inactive,inactive,inactive,inactive,inactive,inactive,inactive,inactive,–,inactive,–,–,–,–,–,–,–,–,–
CCCC1CCC(=O)O1 (stereo not given),inactive,inactive,inactive,inactive,inactive,inactive,inactive,inactive,–,inactive,–,–,–,–,–,–,–,–,–
CC1=C2[C@H](/C=C(\C)C(=O)O)CC[C@@H](C)[C@H]2CC1,inactive,inactive,inactive,inactive,inactive,inactive,inactive,inactive,–,inactive,–,–,–,–,–,–,–,–,–
CCCCCCCCCC#N,inactive,inactive,inactive,inactive,inactive,inactive,–,inactive,inactive,inactive,–,–,–,–,–,–,–,–,–
CCOC(=O)C(Br)c1ccccc1 (stereo not given),inactive,inactive,inactive,inactive,inactive,inactive,–,inactive,–,–,–,–,–,–,–,–,–,–,–
CC(C)OC(C)C,inactive,inactive,inactive,inactive,inactive,inactive,inactive,inactive,–,inactive,–,–,–,–,–,–,–,–,–
